Measured values taken from PubChem BioAssay AID1159580 (chemical genetic matrix, 2015).
Values joined by “and” are separate entries in the source; they are usually repeats but may differ in a detail not shown here. Equal entries are not always repeated. Out of some 5,500 compounds screened, about 2,000 (36%) were called active. Not shown: some 18% with an inconclusive outcome. Cut-off read from the data, not from the text of the source: active = normalized growth mostly below about 0.91 (no sharp cut-off); inconclusive = no clear call, values can overlap the other calls; inactive = mostly above about 0.92. This is one part of the list.

Test: chemical genetic growth profiling, strain panel (AID 1159580);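 note: tested at 20 µM; growth read once vehicle control cultures reached saturation at 30 °C; 1 = growth at the plate median or of vehicle wells; lower values mean less growth of the strain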
Conditions: S. cerevisiae deletion strains, growth OD

Measured: normalized growth

CC(=O)OCC[C@H](C)CCC=C(C)C
inactive: locus YAL013W, strain DEP1, active compounds read low 1 | locus YAL021C, strain ccr4, active compounds read low 0.993 | locus YAL026C, strain drs2, active compounds read low 0.993 | locus YAL030W, strain snc1, active compounds read low 0.989 | locus YBL061C, strain skt5, active compounds read low 0.992 | locus YBR009C, strain hhf1, active compounds read low 1.06 | locus YBR021W, strain FUR4, active compounds read low 0.991 | locus YBR023C, strain chs3, active compounds read low 0.995 | locus YBR171W, strain sec66, active compounds read low 0.983 | locus YBR229C, strain ROT2, active compounds read low 1.01 | locus YBR231C, strain swc5, active compounds read low 0.986 | locus YBR279W, strain paf1, active compounds read low 0.997 | locus YCL011C, strain gbp2, active compounds read low 1.01 | locus YCL016C, strain dcc1, active compounds read low 0.994 | locus YCL029C, strain bik1, active compounds read low 1.03 | locus YCL061C, strain MRC1, active compounds read low 1 | locus YCL069W, strain vba3, active compounds read low 0.989 | locus YCR088W, strain abp1, active compounds read low 0.989 | locus YDL005C, strain med2, active compounds read low 0.978 | locus YDL035C, strain GPR1, active compounds read low 1.02 | locus YDL040C, strain nat1, active compounds read low 0.993 | locus YDL074C, strain BRE1, active compounds read low 1.05 | locus YDL101C, strain DUN1, active compounds read low 1.01 | locus YDL185W, strain tfp1, active compounds read low 1.02 | locus YDL192W, strain arf1, active compounds read low 1.04 | locus YDR001C, strain nth1, active compounds read low 0.998 | locus YDR069C, strain doa4, active compounds read low 0.991 | locus YDR101C, strain arx1, active compounds read low 1.03 | locus YDR137W, strain rgp1, active compounds read low 0.974 | locus YDR150W, strain NUM1, active compounds read low 1.01 | locus YDR159W, strain sac3, active compounds read low 1.02 | locus YDR162C, strain NBP2, active compounds read low 1.01 | locus YDR195W, strain ref2 0.949 | locus YDR297W, strain sur2, active compounds read low 1.01 | locus YDR318W, strain mcm21, active compounds read low 1.02 | locus YDR334W, strain swr1, active compounds read low 0.998 | locus YDR335W, strain msn5, active compounds read low 0.992 | locus YDR388W, active compounds read low 1.02 | locus YDR392W, strain spt3, active compounds read low 0.966 | locus YDR502C, strain sam2, active compounds read low 1.01 | locus YEL003W, strain gim4, active compounds read low 1 | locus YEL037C, strain rad23, active compounds read low 0.995 | locus YEL061C, strain CIN8 (second series), active compounds read low 1.03 | locus YEL061C, strain CIN8, active compounds read low 1.01 | locus YER015W, strain faa2, active compounds read low 0.993 | locus YER016W, strain bim1, active compounds read low 0.962 | locus YER110C, active compounds read low 1.03 | locus YER111C, strain swi4, active compounds read low 0.992 | locus YER155C, strain BEM2 (second series), active compounds read low 0.973 | locus YER155C, strain BEM2, active compounds read low 0.988 | locus YER167W, strain BCK2, active compounds read low 1.01 | locus YFR010W, strain ubp6, active compounds read low 1.01 | locus YGL078C, strain dbp3, active compounds read low 1.01 | locus YGL086W, strain mad1, active compounds read low 1.01 | locus YGL167C, strain pmr1, active compounds read low 0.99 | locus YGL173C, strain kem1, active compounds read low 0.986 | locus YGL227W, strain vid30, active compounds read low 0.987 | locus YGL240W, strain doc1, active compounds read low 0.978 | locus YGL248W, strain PDE1, active compounds read low 1.02 | locus YGL253W, strain hxk2, active compounds read low 0.997 | locus YGR135W, strain pre9, active compounds read low 1.06 | locus YGR252W, strain gcn5, active compounds read low 1.06 | locus YHR013C, strain ard1, active compounds read low 0.967 | locus YHR027C, strain rpn1, active compounds read low 0.99 | locus YHR030C, strain SLT2, active compounds read low 1 and 1.01 | locus YHR079C, strain IRE1 (second series), active compounds read low 1.02 | locus YHR079C, strain IRE1, active compounds read low 1.01 | locus YHR094C, strain hxt1, active compounds read low 1.02 | locus YHR129C, strain ARP1, active compounds read low 0.999 | locus YHR142W, strain chs7, active compounds read low 0.988 | locus YHR200W, strain rpn10, active compounds read low 1.03 | locus YIL066C, strain RNR3, active compounds read low 1.01 | locus YIL073C, strain SPO22, active compounds read low 1.1 | locus YIL125W, strain kgd1, active compounds read low 1.01 | locus YIR030C, strain dcg1, active compounds read low 1.02 | locus YJL092W, strain hpr5, active compounds read low 0.999 | locus YJL095W, strain BCK1 (second series), active compounds read low 0.99 | locus YJL095W, strain BCK1, active compounds read low 1.02 | locus YJL115W, strain asf1, active compounds read low 0.991 | locus YJL129C, strain trk1, active compounds read low 0.968 | locus YJL134W, strain LCB3, active compounds read low 1.01 | locus YJL154C, strain vps35, active compounds read low 0.981 | locus YJL164C, strain tpk1, active compounds read low 1.02 | locus YJL166W, strain qcr8, active compounds read low 0.96 | locus YJL168C, strain set2, active compounds read low 1.02 | locus YJL187C, strain SWE1 (second series), active compounds read low 1.02 | locus YJL187C, strain SWE1, active compounds read low 0.982
